Test results as given in PubChem BioAssay (NCI).
This is part of a sample that, as a whole, favours compounds with a hit. Of some 83,000 tested, about 20% had one in any assay.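 96-well plates, one dose, 48 hours. Percent growth reported; active if below 10.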 Unmarked numbers belong to inactive results. The source made the active and inactive calls.

Tested on: HCT-116 colon
Experiment: NCI-60 one-dose screen, 48 h (100 = growth as untreated, 0 = no growth, -100 = all killed)
Details: 10 µM unless noted
Description: Growth inhibition of the HCT-116 human tumor cell line is measured as a screen for anti-cancer activity. Cells are grown in 96 well plates and exposed to the test compound for 48 hours. Compounds are tested at a single concentration, which is 10^-5 M for most compounds. The reported endpoint is percent growth (GI% or GIPRCNT), where numbers from 0 - 100% represent growth inhibition, and numbers from -100% - 0 represent cell death. For example, a value of 40 represents 60% growth inhibition. A value of 0 means no net growth occurred over the course of the experiment. A value of -40 indicates 40% of cells at the beginning of the experiment died by the end of the experiment. A value of -100 means all cells are dead at the end of the experiment.
NCI-60 Human Tumor Cell Lines Screen was performed using the standard one-dose NCI protocol, which is described in more detail at https://dtp.cancer.gov/discovery_development/nci-60/default.htm.
Compounds with GIPRCNT values below 10 were considered active. Activity score was based on GIPRCNT using the following formula: […]
Score is 0 for GIPRCNT values of 100 or above, 50 for GIPRCNT values of 0, and 100 for GIPRCNT values of -100.

Row | Compound | growth
1 | CN1C(=O)N(C)C2Nn3c(s/c(=C\c4ccc(Cl)cc4Cl)c3=O)=NC21 (stereo not given) | 43.9%
2 | COc1ccc(C2C3=C(COC3=O)N(CCO)c3cc4c(cc32)OCCO4)cc1 (stereo not given) | 77.2%
3 | COc1cc(C(=O)O/N=C(\N)Cc2cccc3ccccc23)cc(OC)c1OC | -71.4% (active)
4 | Nc1cccc(Nc2cc(S(=O)(=O)O)c(N)c3c2C(=O)c2ccccc2C3=O)c1 | 108%
5 | O=C(NC1CCN(Cc2ccccc2)CC1)c1cc2nc(-c3ccc(Cl)s3)cc(C(F)(F)F)n2n1 | 28%
6 | COc1ccc(CCN2C(=O)CCSC2=S)cc1OC | 103%
7 | COc1ccc(-c2nocc2-c2cccs2)cc1 | 103%
8 | O=c1oc2ccc(I)cc2c(=O)n1-c1ccc(Br)cc1F | 0.474% (active)
9 | CC(=O)O[C@@H]1/C=C/C(=O)N[C@@H](C)CCC/C=C/[C@@H]2CCC[C@H]21 | 104%
10 | COc1cc2nc(-c3cnc(N(C)C)nc3)nc(NC3CCN(Cc4ccccc4)CC3)c2cc1OC | -80.6% (active)
11 | COC(=O)C1(C)CCC[C@]2(C)[C@H]3C[C@H]4C(C(C)C)=C[C@]3(CC[C@@H]12)[C@H]1[C@@H]4[C@@H](OCC#CCN2CCOCC2)CC[C@@H]1OCC#CCN1CCOCC1 (stereo not given in full) | 81%
12 | COc1cc(C=C2C(=O)N(C)C(=O)N(C)C2=O)cc(CN2CCCCC2)c1O | 100%
13 | CCCCCCCCCCOC(=O)c1ccccc1C(=O)OCCCC | 84.9%
14 | CN1C(=O)N(C)C2C1NN=c1s/c(=C\c3ccc([N+](=O)[O-])cc3)c(=O)n12 (stereo not given) | 37.6%
15 | COc1ccc(-c2nc(N3CCN(C(=O)C4CCCCC4)CC3)c3c4c(sc3n2)CCCC4)cc1 | 17%
16 | CCOC(=O)c1sc(-c2ccc(OS(=O)(=O)c3ccc(Br)s3)c(C=O)c2)nc1C | 2.52% (active)
17 | COc1ccc(N2C(=O)CC(c3cc(OC)c(OC)c(OC)c3)C3C2=NC(=O)N3C)cc1 (stereo not given) | 106%
18 | COc1ccc(/C=C/C(=O)c2c(C)nc3ccccc3c2/C=C/c2ccccc2)cc1O | 12%
19 | CCCCc1c(CCC)c(=N)c2ccccc2n1C | 64.1%
20 | COc1cc2nc(NC3CCC3)nc(NC3CCN(C(C)C)CC3)c2cc1OC | 48.1%

Row | Compound | growth
21 | COc1ccccc1CNC(=O)C1c2ccccc2C(=O)N(CC(C)C)C1c1cccs1 (stereo not given) | 59.9%
22 | Oc1[nH]c2ccccc2c1N=Nc1nnc2n1N=C(c1ccccc1)CS2 | 86.4%
23 | COc1ccc(-c2cc(=O)c3c(OC)c4ccoc4c(/C=C/C=O)c3o2)cc1 | -73% (active)
24 | Cc1ccc(F)cc1NC(=O)c1cc(Cl)ccc1Nc1ccccc1 | 30.9%
25 | O=C(CN1C=NC2C(N3CCOCC3)=NC=NC21)c1ccc(Br)cc1 (stereo not given) | 103%
26 | O=C(Nc1ccc(F)c(Cl)c1)Nc1ccc(Cl)c(Cl)c1 | 50.6%
27 | O=C(Cc1ccccc1)NC(c1ccc(Cl)cc1)c1c(O)ccc2ccccc12 (stereo not given) | 2.62% (active)
28 | O=c1cc(NC2CCN(CCCc3ccccc3)CC2)c2cc(Cl)ccc2o1 | 8.12% (active)
29 | COC(=O)/C(=C\c1c(-c2ccccc2)[nH]c2ccccc12)S(C)(=O)=O | 17.4%
30 | COc1ccc(-c2nnc(COc3ccc(C(=O)/C=C/c4ccco4)cc3)o2)cc1 | -10.2% (active)
31 | Cc1cccc2c(=O)c3c(sc12)c(NCCCNCCO)nc1ccccc13 | -30.3% (active)
32 | COC(=O)[C@@H]1CCCN1C(=O)[C@H]1CCCN1C(=O)[C@@H](Cc1c[nH]c2ccccc12)NC(=S)Nc1cc(C(F)(F)F)cc(C(F)(F)F)c1 | 36.9%
33 | O=c1oc2ccc(Cl)cc2c(=O)n1-c1ccc(F)cc1F | 7.6% (active)
34 | COc1cc(C2C(C#N)=C(N)OC3=C2C(=O)c2ccccc2C3=O)cc(OC)c1O (stereo not given) | 22.5%
35 | Cc1ccc2cc3c(N)c4c(C)ccc(C)c4nc3nc2c1 | 24.5%
36 | O=C(Nc1ccc(F)cc1F)c1cc(Cl)ccc1O | 8.39% (active)
37 | O=c1nc2sc3nc4ccccc4cc3cc-2s1 | 102%
38 | NCCNc1nc2ccc(F)cc2c2c(=O)c3cc(F)ccc3sc12 | -87.1% (active)
39 | COc1ccc(CN2CCCC(C(=O)c3ccc(C(F)(F)F)cc3)C2)c(O)c1 (stereo not given) | 15.9%
40 | COC(=O)/C(CCC=C(C)C)=C1\[C@@H](OC(C)=O)C[C@@]2(C)[C@H]1C[C@@H](O)[C@H]1[C@@]3(C)CC[C@H](NCc4ccccc4)[C@@H](C)[C@@H]3CC[C@@]12C | 20.2%
